The structures appear in SMILES notation. The whole screen tested about 48,000 compounds, of which about 13,000 (27%) showed an effect of 50% or more. Some of the results follow.

The subject of the assay is Wolbachia pipientis. Briefly: Anti-Wolbachia Cell-Based Screen. It is filed as functional. Also on record: scale not given: in the data most compounds retested in dose-response had high values. The note with it: 5 µM.
Regarding `O=C(NCCc1ccncc1)[C@H]1CC[C@@H]2[C@@H](CCN2C2CCC2)O1`, the “Percent Effect” value is reported as -5.975%.

In the case of `O=C(Cc1cccnc1)N1CCC2(CC1)CCN(C1CCOC1)C2.O=C(O)C(F)(F)F.O=C(O)C(F)(F)F` (stereo not given), the “Percent Effect” value was -0.1396%.

Turning to `Cc1nc(CN2C[C@@H]3CN(C(=O)c4ccncc4)C[C@@H]3C2)cs1`, the “Percent Effect” value was 103.2%.

With `Fc1cnc(N2CCO[C@H]3CN(CC4CCOC4)C[C@H]32)nc1` (stereo not given in full), the “Percent Effect” value came out at 71.68%.

On to `Cc1ccsc1CN1C[C@@H]2CN(Cc3cccnc3)CCO[C@@H]2C1.O=C(O)C(F)(F)F.O=C(O)C(F)(F)F.O=C(O)C(F)(F)F`, for which the “Percent Effect” value came to 13.17%.

Regarding `CCCN1CCC2(Cc3ccccc3NC2=O)C1` (stereo not given), the “Percent Effect” value came to -12.05%.

`Cc1ccc2c(c1)C1(CCNCC1)CC2NC1CC1.Cl.Cl` (stereo not given): the “Percent Effect” value stood at 133.8%.

For the molecule `O=C(O)C(F)(F)F.O=C(O)C(F)(F)F.c1cc(CO[C@H]2CC[C@H]3[C@H]2OCCN3Cc2nccs2)ccn1`, the “Percent Effect” value stood at 124.9%.

For the molecule `CN(C)C(=O)CN1CCCC2(CCN(c3ccc(C#N)cn3)C2)C1.O=C(O)C(F)(F)F` (stereo not given), the “Percent Effect” value is recorded as -7.726%.

`COc1cc(CNCC(O)c2ccc(C)cc2)cc2c1OCCO2.Cl` (stereo not given): the “Percent Effect” value was 4.109%.

For `c1ccc(CO[C@@H]2CN(Cc3ccoc3)[C@@H]3COC[C@@H]32)nc1`, the “Percent Effect” value worked out at 117.8%.

Take `O=C(O)C(F)(F)F.O=C(O)C(F)(F)F.c1cnc(N2CCO[C@H]3CN(CC4CC4)C[C@H]32)nc1`: the “Percent Effect” value turned out to be 92.7%.

Consider `CCc1noc(CN2CCOC3(CCCC3)C2)n1`, for which the “Percent Effect” value is listed as 98.78%.

With `CN(C)CCN(C(=O)Cc1ccc2c(c1)OCCO2)C1CCN(C)CC1.O=C(O)CC(O)(CC(=O)O)C(=O)O`, the “Percent Effect” value came out at 109%.

As for `O=C(C[C@@H]1COC[C@H]2CN(Cc3cccnc3)C[C@@H]12)NCC1CC1.O=C(O)C(F)(F)F.O=C(O)C(F)(F)F`, the “Percent Effect” value is recorded as 115.9%.

For the molecule `O=C1NCC2(CCCN(Cc3ccncc3)C2)Oc2ccccc21` (stereo not given), the “Percent Effect” value is listed as 106%.

As for `NC1(c2nc(-c3ccccc3)cc(=O)[nH]2)CCCCC1`, the “Percent Effect” value was -11.2%.

Turning to `CCCN1CCN(C(=O)Cc2cccnc2)[C@H]2CS(=O)(=O)C[C@H]21`, the “Percent Effect” value was 0.3719%.

As for `COc1ccc(-c2ccccc2CCN)c(OC)c1`, the “Percent Effect” value is on record as 16.22%.

For `CC(Cn1cccn1)NCCS(=O)(=O)c1ccccc1` (stereo not given), the “Percent Effect” value is recorded as -1.056%.

On to `Fc1cccc(O[C@@H]2C[C@H]3CN(Cc4ccncc4)CCN3C2)c1.O=C(O)C(F)(F)F.O=C(O)C(F)(F)F.O=C(O)C(F)(F)F`, for which the “Percent Effect” value is recorded as -7.787%.

Consider `Cn1cc(N2C[C@@H]3CN(Cc4ccccn4)C[C@@H]3C2=O)cn1.O=C(O)C(F)(F)F.O=C(O)C(F)(F)F`, for which the “Percent Effect” value worked out at -17.49%.

With `O=C(Cc1cccs1)N1C[C@@H]2OCCN(CC3CCCC3)[C@@H]2C1.O=C(O)C(F)(F)F`, the “Percent Effect” value is on record as -11.83%.

As to `CCN1CCN(C(=O)COc2ccc(CN(C)S(C)(=O)=O)cc2)CC1`, the “Percent Effect” value is listed as -1.123%.

Regarding `Cc1nc(CC(=O)N2CCN(CCOc3ccccc3)CC2)cs1`, the “Percent Effect” value worked out at -7.543%.

As to `O=C(C[C@H]1[C@H]2CN(Cc3ccncc3)C[C@@H]12)N1CCCC1.O=C(O)C(F)(F)F.O=C(O)C(F)(F)F`, the “Percent Effect” value is 16.46%.

For the molecule `Cc1cc(C)c(CNc2ncnc3ccccc23)c(=O)[nH]1`, the “Percent Effect” value is on record as 14.2%.

With `COCCN1CCN(Cc2ccncc2)c2ncccc2C1.O=C(O)C(F)(F)F.O=C(O)C(F)(F)F.O=C(O)C(F)(F)F`, the “Percent Effect” value is -7.245%.

Regarding `Cc1nc(N2C[C@H]3CNC[C@H]3C2)c2sccc2n1`, the “Percent Effect” value came to 3.045%.

For `Cc1noc(C)c1CN1CCOC2(CCCN(c3nccs3)C2)C1` (stereo not given), the “Percent Effect” value is -30.09%.

Take `Cc1nc(CN2CCN3C[C@H](Oc4cncnc4)C[C@H]3C2)cs1.O=C(O)C(F)(F)F.O=C(O)C(F)(F)F`: the “Percent Effect” value turned out to be 123.6%.

In the case of `Cn1cc(C(=O)N2CC[C@@H]3[C@@H]2CCN3Cc2ccncc2)cn1.O=C(O)C(F)(F)F.O=C(O)C(F)(F)F`, the “Percent Effect” value was 8.346%.

On to `CN1CCN2C(=O)N(C3CCCCC3)C[C@H]2C1`, for which the “Percent Effect” value is -7.779%.

In the case of `Cc1cccc(CO[C@@H]2CC[C@H]3[C@H]2OCCN3Cc2nccs2)n1.O=C(O)C(F)(F)F.O=C(O)C(F)(F)F`, the “Percent Effect” value came to -8.72%.

Take `CCCN1CCN(C(=O)c2ccnc(N)c2)[C@H]2CS(=O)(=O)C[C@H]21`: the “Percent Effect” value was -9.553%.

Turning to `COc1cccc(OCC(=O)N2CCCSCC2CN2CCOCC2)c1` (stereo not given), the “Percent Effect” value is 8.311%.

As to `CN(C)CCN1CCN(Cc2cccs2)Cc2cccnc21.O=C(O)C(F)(F)F.O=C(O)C(F)(F)F.O=C(O)C(F)(F)F`, the “Percent Effect” value was 92.36%.

Regarding `O=C(NCCc1c[nH]cn1)c1ccccc1C1CCNC1` (stereo not given), the “Percent Effect” value was -4.788%.

As to `Cc1cccc(CN2CCN3C[C@H](Oc4cncnc4)C[C@H]3C2)n1.O=C(O)C(F)(F)F.O=C(O)C(F)(F)F`, the “Percent Effect” value stood at 126.4%.

Consider `CCn1ccnc1CN1CCN(C(C)C)CC1C` (stereo not given), for which the “Percent Effect” value is -27.31%.

For `O=C(Cc1ccncc1)N1C[C@H]2CC[C@@H]1CN(Cc1cccnc1)C2`, the “Percent Effect” value was -14.3%.

Turning to `Cc1noc(C)c1CNCc1ccccc1N(C)C1CCN(C)CC1`, the “Percent Effect” value is on record as 3.422%.

`O=C(O)C(F)(F)F.O=C(O)C(F)(F)F.c1cncc(CO[C@H]2CN(Cc3ccco3)[C@@H]3COC[C@H]23)c1`: the “Percent Effect” value stood at 97.44%.

For `CCCc1nnc2sc(C3CCN(CC)CC3)nn12`, the “Percent Effect” value worked out at 103.4%.

Take `Cc1ccc2c(n1)N(C)CCN(Cc1ccco1)C2.O=C(O)C(F)(F)F.O=C(O)C(F)(F)F`: the “Percent Effect” value stood at -3.328%.

Regarding `Cc1nnc(N2CCNCC2)c(C(N)=O)c1C`, the “Percent Effect” value is given as -61.72%.

As for `Cc1ccc2c(c1)C1(CCNCC1)CC2NC(C)C.Cl.Cl` (stereo not given), the “Percent Effect” value was -0.3898%.

On to `O=C(O)C(F)(F)F.O=C(O)C(F)(F)F.O=C1CC2(CCN(Cc3cccnc3)C2)CN1c1cncnc1` (stereo not given), for which the “Percent Effect” value was -5.386%.

For `Cc1cc(N2CCN3CCCCC3C2)n2nc(C)c(C)c2n1` (stereo not given), the “Percent Effect” value was 11.68%.

As for `O=C(NC1CC(F)(F)C1)[C@]12COC[C@H]1CN(Cc1cccnc1)C2.O=C(O)C(F)(F)F.O=C(O)C(F)(F)F`, the “Percent Effect” value is 1.025%.

In the case of `Cc1c(C(=O)O)nnn1Cc1cccc(C(F)(F)F)c1`, the “Percent Effect” value was 6.81%.

Regarding `Cc1noc(C)c1CN1CC[C@@H]2O[C@H](COCC3CC3)CC[C@@H]21.O=C(O)C(F)(F)F`, the “Percent Effect” value is 3.642%.

Take `Cc1cc(CC(=O)N2CCN(C)[C@@H]3CS(=O)(=O)C[C@@H]32)ccc1F`: the “Percent Effect” value was -18.64%.

Take `CN(C)[C@@H]1CN(C(=O)COc2cccc(F)c2)C[C@H]1O`: the “Percent Effect” value was found to be 81.08%.

Take `CCO[C@@H]1CC[C@H]2[C@H]1OCCN2Cc1ccoc1.O=C(O)C(F)(F)F`: the “Percent Effect” value is on record as 96.95%.

(Values after ChEMBL document CHEMBL3988442, “University of Dundee, Small-Polar-MMV Screening Library” (2021).)
